Source: PubChem (National Center for Advancing Translational Sciences (NCATS))
Shiga toxin inh – inhibitors of Shiga toxin in Vero cells; Vero cells, Shiga toxin protein synthesis inhibition reporter; inhibition, % at 38.7 µM; 9.2% of 290,000 active; AID 2315; in the data active = inhibition mostly above about 28%, no sharp cut-off; inactive = mostly below about 43%
LmPK inh – LmPK (Leishmania mexicana) enzyme inhibition; purified LmPK, Kinase-Glo ATP luminescence, 1 h; AID 1721; Q27686; Potency, µM (series often up to 57.5 µM), hits mostly inhibitors; 0.37% of 290,000 active; active = well fitted curve in the direction sought with a large enough effect; inconclusive = small, poorly fitted or top-dose-only effect, or another doubt; inactive = no such curve, though single readings can be large; an effect the other way counts as inactive or inconclusive
Target sequence (Q27686 whole entry, looked up): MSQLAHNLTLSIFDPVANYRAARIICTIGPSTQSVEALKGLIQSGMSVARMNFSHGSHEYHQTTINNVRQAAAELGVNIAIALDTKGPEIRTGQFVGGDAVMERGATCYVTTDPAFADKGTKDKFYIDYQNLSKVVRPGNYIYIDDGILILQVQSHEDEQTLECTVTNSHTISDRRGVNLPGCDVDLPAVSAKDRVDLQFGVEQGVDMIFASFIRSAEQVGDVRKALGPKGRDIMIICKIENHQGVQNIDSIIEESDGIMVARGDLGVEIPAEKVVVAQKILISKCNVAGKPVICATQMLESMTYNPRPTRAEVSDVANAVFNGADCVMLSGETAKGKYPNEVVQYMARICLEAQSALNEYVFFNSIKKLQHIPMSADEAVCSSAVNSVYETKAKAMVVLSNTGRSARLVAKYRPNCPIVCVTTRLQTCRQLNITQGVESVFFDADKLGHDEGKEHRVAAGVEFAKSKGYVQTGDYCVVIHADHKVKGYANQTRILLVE
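Pyruvate kinase activity monitored as ATP production (luciferase luminescence). Conditions: 0.1 nM enzyme, 0.5 mM PEP, 0.1 mM ADP, 1 h, RT; normalized against uninhibited and no-enzyme wells.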
NS1 function inh – influenza NS1 inhibition. Potency, µM (top dose mostly 46.1 µM). 0.4% of 270,000 active. AID 2326; also: actives are rising curves; nearly all actives have a fitted effect of over 50% in size
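Compounds were scored for reversing the slow growth caused by influenza A NS1 in S. cerevisiae, measured by optical density at 600 nm. Assay medium contained 2% galactose at pH 6.0; NS1-free yeast of the same strain were the positive control.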
Cycloheximide cs – counter-screen hit for Shiga toxin inhibitors, cycloheximide | cell reporter, cycloheximide protein synthesis inhibition counterscreen | max response, % | 12% of 300,000 active; in the data active = max response mostly above about 13%, no sharp cut-off; inactive = mostly below about 14%; also: read at 38.3 µM for the half of the compounds with a filed dose
SARS PLpro yeast – inhibitors of SARS-CoV papain-like protease in yeast; 0.19% of 330,000 active; S. cerevisiae expressing SARS-CoV PLpro, growth rescue; Potency, µM (doses to about 32.9 µM), hits mostly activators; also: nearly all actives have a fitted effect of over 55% in size
TbPYK inhibitor – T. brucei pyruvate kinase inhibition; Q57TT1; TbPYK enzyme, Kinase-Glo Plus ATP luminescence, 45 min; Potency, µM (doses to about 76.8 µM), most hits filed as inhibitors; 0.12% of 410,000 active; AID 624173; active = well fitted curve in the direction sought with a large enough effect; inconclusive = small, poorly fitted or top-dose-only effect, or another doubt; inactive = no such curve, though single readings can be large; an effect the other way counts as inactive or inconclusive; also: nearly all actives have a fitted effect of over 50% in size
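In this concentration-response screen, enzyme-free wells defined baseline while DMSO plates tracked drift. Each reaction combined TbPYK, substrate, compound and 130 uM ADP for 45 min at room temperature. Kinase-Glo Plus luminescence gave the signal.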
Large screens that a line does not name were inactive. This excerpt belongs to a sample that is enriched for hits. Unless noted, calls follow the shape of the full dose curve.

COc1ccc2c(c1)CC(NC(=O)Nc1c(C)cc(C)cc1C)CO2 (stereo not drawn)	none (no result: Shiga toxin inh, LmPK inh, NS1 function inh, Cycloheximide cs, SARS PLpro yeast)
CC1CN/C(=C\C(=O)c2ccccc2)C(=O)N1 (stereo not drawn)	Cycloheximide cs 43.5
CSCC[C@@H]1NC(=O)[C@@H](NC(=O)[C@H](CCCNC(=N)N)NC(=O)[C@H](CC(C)C)NC(=O)[C@H](CCSC)NC(=O)[C@H](CC(=O)O)NC(=O)[C@H](Cc2ccccc2)NC(=O)[C@@H](N)CC(=O)O)CSSC[C@@H](C(=O)N[C@@H](Cc2c[nH]c3ccccc23)C(=O)N[C@@H](CCC(N)=O)C(=O)N[C@@H](Cc2ccc(O)cc2)C(=O)O)NC(=O)[C@@H]2CCCN2C(=O)[C@H](CCCNC(=N)N)NC(=O)[C@H](Cc2ccccc2)NC(=O)[C@H](C(C)C)NC(=O)[C@H](CCCNC(=N)N)NC(=O)CNC(=O)[C@H](CC(C)C)NC1=O	none (no result: LmPK inh, NS1 function inh, SARS PLpro yeast, TbPYK inhibitor)
O=C(Nc1cccc(C(F)(F)F)c1)Nc1cccs1	none (no result: Shiga toxin inh, LmPK inh, NS1 function inh, Cycloheximide cs, SARS PLpro yeast)
O=C(C1CCCCC1)N(CCN1CCCC1)c1nc2ccccc2s1	Cycloheximide cs 31.5
Cn1c(=O)c2c(ncn2CC(=O)OCCCC(=O)c2ccc(Br)cc2)n(C)c1=O	none (no result: Shiga toxin inh, LmPK inh, NS1 function inh, Cycloheximide cs)
Cc1ccc(C(=O)NCCc2c[nH]c3ccccc23)c(C)c1	Shiga toxin inh 87, Cycloheximide cs 79
COc1ccc2cc(C(=O)NCc3ccco3)c(=Nc3ccc(C(=O)O)cc3)oc2c1	Shiga toxin inh 112, Cycloheximide cs 55
COc1ccc(NC(=O)c2ccco2)c([N+](=O)[O-])c1	Shiga toxin inh 35, Cycloheximide cs 20
c1ccc2c(c1)oc1c(NCC3CCCO3)ncnc12 (stereo not drawn)	Shiga toxin inh 54, Cycloheximide cs 34
Cn1nnc2cc(C(=O)Nc3ccc(Cl)cc3)ccc21	none
CCN(CC)c1nc2ccccc2nc1C(=O)Nc1cc(OC)c(OC)c(OC)c1	none (no result: Shiga toxin inh, LmPK inh, NS1 function inh, Cycloheximide cs, SARS PLpro yeast)
O=C(Nc1ccc(F)cc1)Nc1ccc2ccccc2n1	none
COc1cc(/C=C(\C#N)c2nc3c(s2)CCCC3)ccc1O	Shiga toxin inh 68, Cycloheximide cs 50 (no result: TbPYK inhibitor)
COc1ccccc1CNc1ccccc1F	Cycloheximide cs 17
O=C(CCc1ccc(CCC(=O)c2cccs2)s1)c1cccs1	Shiga toxin inh 53, Cycloheximide cs 22
Cc1ccc(C)c(C(=O)CN2Cc3ccccc3C2=O)c1	Shiga toxin inh 65, Cycloheximide cs 22
Fc1cccc2sc(Nc3nnc(-c4ccco4)o3)nc12	Shiga toxin inh 171.1, Cycloheximide cs 39.9
O=C(N/N=C1\CC(c2ccccc2)Oc2ccccc21)c1ccccn1 (stereo not drawn)	Shiga toxin inh 51, Cycloheximide cs 15 (no result: NS1 function inh)
Cc1cnc(NC(=O)Cc2ccc(C)c(C)c2)s1	Shiga toxin inh 47.3, Cycloheximide cs 20.1
COC(=O)C1=C(C(=O)OC)[C@@H]2Nc3ccccc3[C@@]23C[C@@H](C(=O)OC)N(C(=O)NC2CCCCC2)C3=N1	none (no result: Shiga toxin inh, LmPK inh, NS1 function inh, Cycloheximide cs, SARS PLpro yeast)
O=C(CSc1ccc(-c2ccco2)nn1)NC1CCCCC1	none (no result: NS1 function inh)
O=[N+]([O-])c1ccccc1OCCN1CCCC1	none
CCOC(=O)c1nc(C)n(-c2cc(Cl)ccc2Cl)n1	none
O=C(O)c1ccccc1-c1ccccc1C(=O)Nc1nc2ccccc2s1	none
CS(=O)(=O)c1ccc2nc(NC(=O)C3COc4ccccc4O3)sc2c1 (stereo not drawn)	Cycloheximide cs 25
CCC(=O)N1CCc2nc(-c3ccccc3)sc2C1	Shiga toxin inh 69, Cycloheximide cs 25
O=C(Nc1cccc(C(F)(F)F)c1)C1CCN(S(=O)(=O)c2cccc3nsnc23)CC1	none (no result: Shiga toxin inh, LmPK inh, NS1 function inh, Cycloheximide cs, SARS PLpro yeast)
CCC(=O)N1CCC(C)(C(=O)NCc2cccc(OC)c2)C1 (stereo not drawn)	none (no result: Shiga toxin inh, LmPK inh, NS1 function inh, Cycloheximide cs, SARS PLpro yeast)
C=C(C)CNC(=O)c1ccc2nc(Cc3ccc(OC)cc3)oc2c1	Shiga toxin inh 39, Cycloheximide cs 39
O=C(CNC(=O)c1cccs1)c1ccc(Cl)cc1	Shiga toxin inh 78.8, Cycloheximide cs 37.5
O=C(CNC(=O)c1cccs1)c1ccc(F)cc1	Cycloheximide cs 25.2
O=C(CCNC(=O)c1ccco1)Nc1ccc(F)c(Cl)c1	none
CC(C)(C)c1csc(NC(=O)CS(=O)(=O)c2ccccc2)n1	Shiga toxin inh 127, Cycloheximide cs 39
COc1ccc(/C=N/NC(=O)c2ccccc2OC)cc1COc1ccc(C)cc1	none
COc1cc(/C=C/c2onc(C)c2[N+](=O)[O-])cc(OC)c1OC	none (no result: Shiga toxin inh, LmPK inh, NS1 function inh, Cycloheximide cs, SARS PLpro yeast)
Cc1ccc(CN2C(=O)C(F)(F)Oc3ccc(C)cc32)cc1	none (no result: Shiga toxin inh, LmPK inh, NS1 function inh, Cycloheximide cs, SARS PLpro yeast)
CCn1nnnc1SCC(=O)c1ccc2c(c1)OCCO2	Shiga toxin inh 113, Cycloheximide cs 52
COC(=O)C1CCCCN1C(=O)c1ccc2oc(C(C)C)nc2c1 (stereo not drawn)	Shiga toxin inh 57, Cycloheximide cs 27
O=C(Nc1ccc(Cl)c(Cl)c1)Nc1ccon1	Cycloheximide cs 18
Cc1cnc(=O)[nH]c1SCC(=O)Nc1nc2ccccc2s1	none (no result: Shiga toxin inh, LmPK inh, NS1 function inh, Cycloheximide cs, SARS PLpro yeast)
Nc1cnc(Nc2ccc(Br)cc2)nc1N	Shiga toxin inh 57.8, Cycloheximide cs 27.5
O=C1Nc2ccccc2/C1=C/c1cccnc1	none (no result: NS1 function inh)
Cc1cccc(NC(=O)Nc2ccc3c(c2)N(C)C(=O)CS3)n1	none
CCc1ccc(NC(=O)NCc2cccnc2)cc1	Cycloheximide cs 27
COc1ccc2nc(NC(=O)CSc3cn[nH]n3)sc2c1	Shiga toxin inh 66, Cycloheximide cs 43
Cc1cc(=O)oc2cc(NC(=O)[C@H](CCCCN)NC(=O)[C@H](CC3CCCCC3)NC(=O)OCC3c4ccccc4-c4ccccc43)ccc12	none (no result: LmPK inh, NS1 function inh, SARS PLpro yeast, TbPYK inhibitor)
COc1ccc(C(=O)NCc2ccc3[nH]c(C)cc3c2)cc1OC	none (no result: NS1 function inh)
Cc1ccc(Nc2nc(CSc3nnnn3C)cs2)cc1	Shiga toxin inh 42, Cycloheximide cs 39
CN(C)C(=O)c1ccc(NC(=O)COC(=O)/C=C/c2cccs2)cc1	none (no result: Shiga toxin inh, LmPK inh, NS1 function inh, Cycloheximide cs)
COc1ccc(C)cc1-n1nnnc1SCc1nc2ccccc2s1	Shiga toxin inh 129, Cycloheximide cs 45
O=C(Cc1ccc(Cl)c(Cl)c1)NNC(=S)NCC1CCCO1 (stereo not drawn)	none
O=C(CN1CCNCC1)NC1CCCCC1	none (no result: Shiga toxin inh, LmPK inh, NS1 function inh, Cycloheximide cs, SARS PLpro yeast)
COc1ccc(NC(=O)N2CCCC(CCC(=O)N(C)CCc3ccccn3)C2)cc1 (stereo not drawn)	Shiga toxin inh 91, Cycloheximide cs 30
Cc1snc(SCc2ccc(F)cc2)c1C#N	none
CCc1ccc(C2CC(=O)N3CN(c4ccccc4)CSC3=C2C#N)cc1 (stereo not drawn)	TbPYK inhibitor 4.5µM
COc1ccc(-n2ncc3c(NCCN4CCOCC4)ncnc32)cc1	Shiga toxin inh 47, Cycloheximide cs 34
O=C(NCCc1ccc(Cl)cc1)C1COc2ccccc2O1 (stereo not drawn)	Cycloheximide cs 13
CC(C)=CC(=O)Nc1ccc(OCc2ccccc2)cc1	Shiga toxin inh 126, Cycloheximide cs 53
COc1ccc(C(=O)c2oc3ccccc3c2N)cc1	Shiga toxin inh active, Cycloheximide cs 93
Cc1nc(SCc2nnc(-c3ccc(Cl)cc3)o2)c2c3c(sc2n1)CCC3	none (no result: TbPYK inhibitor)
CC(C)CC1NC(=O)N(CC(=O)Nc2ccc(OCc3ccccc3)cc2)C1=O (stereo not drawn)	none (no result: Shiga toxin inh, LmPK inh, NS1 function inh, Cycloheximide cs)
COc1ccc(S(=O)(=O)NNC(=O)c2cc3cc4ccccc4nc3s2)cc1	none
Cc1cccc(NC(=O)/C=C/c2cccs2)n1	Shiga toxin inh 40, LmPK inh inconclusive, Cycloheximide cs 33
CCOc1ccc(CCNC(=O)CN2CCN(Cc3ccc(F)cc3Cl)C2=O)cc1OCC	none (no result: Shiga toxin inh, LmPK inh, NS1 function inh, Cycloheximide cs, SARS PLpro yeast)
